Results from PubChem BioAssay (NCI).
This is part of a sample that, as a whole, favours compounds with a hit. Of some 79,000 tested, about 15% had one in any assay. Rule as the data show it: active = growth inhibition above about 70%; inactive = the rest.

Legend:
[1] = NCI Yeast Anticancer Drug Screen. Data for the rad50 strain (AID 155);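 also: 0% = growth of vehicle-only cultures of the same strain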; settings: S. cerevisiae rad50 strain growth inhibition; at 50.0 µM; stronger effect = higher value
How it was run: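 Relative growth inhibition (compound vs vehicle) was measured in yeast with a defined repair-gene alteration.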

[2] = NCI Yeast Anticancer Drug Screen. Data for the mec2-1 strain (AID 157); settings: S. cerevisiae mec2-1 strain, at 50.0 µM, stronger effect = higher value
How it was run: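 Growth inhibition is read against vehicle-treated controls after compound exposure of the mec2-1 yeast strain, which is defective in DNA damage repair or cell cycle control.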

[3] = NCI Yeast Anticancer Drug Screen. Data for the sgs1 mgt1 strain (AID 161);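 also: 0% = growth of cultures given vehicle only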; settings: S. cerevisiae sgs1 mgt1 strain, at 50.0 µM, stronger effect = higher value
How it was run: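 Growth of a repair-deficient yeast mutant was monitored after compound treatment and expressed as inhibition relative to vehicle-treated cultures.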

[4] = NCI Yeast Anticancer Drug Screen. Data for the cln2 rad14 strain (AID 165);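 also: 0% = growth equal to vehicle treated cultures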; settings: S. cerevisiae cln2 rad14 strain, at 50.0 µM, stronger effect = higher value
How it was run: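 Growth inhibition, relative to vehicle-treated controls, is the read-out. The test organism is a yeast strain with defined genetic alterations, cln2 rad14.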

[5] = NCI Yeast Anticancer Drug Screen. Data for the bub3 strain (AID 167); settings: S. cerevisiae bub3 mutant strain, at 50.0 µM, stronger effect = higher value
How it was run: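 Screening used yeast with an engineered genetic alteration affecting cell cycle control. Compound-exposed cultures were compared with vehicle cultures, and reduced growth was taken as inhibition.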

[6] = NCI Yeast Anticancer Drug Screen. Data for the mlh1 rad18 strain (AID 175); settings: S. cerevisiae mlh1 rad18 strain growth inhibition; at 50.0 µM; stronger effect = higher value
How it was run: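 Cells of a genetically altered yeast strain, deficient in DNA damage repair, were treated with compound. Their growth was then compared with that of vehicle-treated cultures to give inhibition.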

Measured: growth inhibition

COC(=O)C12OCC34C(CC5C(C)CC(=O)C(O)C5(C)C3C(O)C1O)OC(=O)C(OC(C)=O)C24 (stereo unspecified)
inactive: [1] 31.2% | [2] 44.4% | [3] 11.6% | [4] 36% | [5] 24.2% | [6] 31.6%

Cc1cc(=O)c2cc(N=Cc3ccc(N(C)C)cc3)ccc2o1
inactive: [1] 5.25% | [2] -10.9% | [3] -16.8% | [4] 17.1% | [5] 0.75% | [6] 16.1%

Nc1ccn(C2OC(CCl)C(O)C2O)c(=O)n1 (stereo unspecified)
inactive: [1] 17.2% | [2] 3.2% | [3] -4.15% | [4] 4.1% | [5] -39.9% | [6] -36.1%

C=C(Cl)C(=C)CCC(Cl)C(C)C (stereo unspecified)
inactive: [1] -6.15% | [2] -9.4% | [3] 1.6% | [4] 20.6% | [5] 0.25% | [6] 0.55%

CCOC(=O)NC(=O)c1cn(CCN2CCN(c3ncnc4nc[nH]c34)CC2)c(=O)[nH]c1=O
inactive: [1] 18.9% | [2] 16.6% | [3] 14.4% | [4] 12.7% | [5] -4.3% | [6] 23.1%

C=C1c2c(cc3c(c2O)c(=O)c2ccccc2n3C)OC1(C)C
inactive: [1] -31.2% | [2] -36.6% | [3] -23.1% | [4] -24.3% | [5] -25.8% | [6] -25.4%

O=C1CNC(=O)N1CCCl
inactive: [1] 19.7% | [2] -4.7% | [3] -7.65% | [4] 6.3% | [5] 6.15% | [6] -6.7%

O=C(O)/C=C/c1ccc(OCc2ccccc2)c(OCc2ccccc2)c1
inactive: [1] 0.7% | [2] -11.7% | [3] 7.15% | [4] -10.9% | [5] -8.85% | [6] -6.9%

CCOC(=O)CC(C(C)=O)C(=O)OCC (stereo unspecified)
inactive: [1] 14.9% | [2] 12.3% | [3] -3.55% | [4] -29.6% | [5] 5.6% | [6] -1.4%

O=C(NNC(=O)c1cccc(F)c1)c1cccc(F)c1
inactive: [1] -20.6% | [2] -8.1% | [3] -13.3% | [4] 18.9% | [5] -6.4% | [6] -1.75%

C=CCNc1nc2c(s1)CCc1cc(OC)c(OC)cc1-2
inactive: [1] 30.1% | [2] 10.6% | [3] 12% | [4] 29.4% | [5] 15.2% | [6] 61.6%

O=C(Nc1cccc(Cl)c1)Oc1cccnc1
inactive: [1] -5.1% | [2] -29.9% | [3] 7.7% | [4] -4.55% | [5] -2.85% | [6] -12.6%

Nc1nc2c(C(=O)c3cccs3)nnn2c2cccc(Cl)c12
inactive: [1] -21.1% | [2] -21.1% | [3] -21.9% | [4] -12.2% | [5] -14.8% | [6] -2.25%

COc1cc(/C=N/N=C(\N)NO)cc(OC)c1OC
inactive: [1] -6.5% | [2] 3.85% | [3] 2.4% | [4] 6.35% | [5] 1% | [6] 4.55%

O=C1NCC/C1=C\c1ccccc1
inactive: [1] -7.2% | [2] -10.7% | [3] -4.6% | [4] -8.05% | [5] -6.65% | [6] -15.4%

CC(c1ccccc1)C1CC(=O)N(C)C1=O (stereo unspecified)
inactive: [1] 7.85% | [2] -15% | [3] 0.45% | [4] -19.9% | [5] -23.8% | [6] 2.35%

Cc1c(C)c(O)c(SC(CC(=O)O)C(=O)O)c(C)c1O (stereo unspecified)
inactive: [1] 14.8% | [2] 37.8% | [3] 41.1% | [4] 1.65% | [5] 21.7% | [6] 44.1%

CNC(=O)c1ccccc1C(O)c1ccc(C)cc1 (stereo unspecified)
inactive: [1] 7.65% | [2] -6.3% | [3] 17.6% | [4] 23.4% | [5] 37.6% | [6] 20.6%

O=C1NC=NC1c1ccccc1 (stereo unspecified)
inactive: [1] -2.25% | [2] -10.4% | [3] -9.9% | [4] -24.8% | [5] -3.65% | [6] -11.5%

O=CN(C1CCCCC1)C1CCCCC1
inactive: [1] 14.6% | [2] 15.6% | [3] 11% | [4] 8.8% | [5] 1.5% | [6] 0%

NNS(=O)(=O)c1ccc(Oc2ccc(S(=O)(=O)NN)cc2)cc1
inactive: [1] 10.8% | [2] 10.1% | [3] 24.6% | [4] -4.9% | [5] 14.9% | [6] 30.9%
